The full list was thinned out, with hits kept by preference.
KDM5B inh: KDM5B demethylase inhibition | Q9UGL1 | Potency, µM (series often up to 57.7 µM), actives largely listed as inhibitors | 220,000 compounds, 2.6% hits | KDM5B demethylase, FDH-coupled NADH fluorescence (FDH is formaldehyde dehydrogenase) | AID 1347165; active means well fitted inhibition curve with a large enough effect; further: 0% is about no effect; nearly all actives have a fitted effect of over 70% in size
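Compound dilutions met 200 nM (final) KDM5BΔAP for 10 min at room temperature before substrate addition. The substrate mix held 12.5 µM H3K4me3 with cofactors 25 µM α-ketoglutarate and 50 µM Fe²⁺. NADH signal gain over 30 min defined activity.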
Numbers without * were called inactive; i = inactive. Potency means the concentration at half of the fitted maximal effect.

SMILES	KDM5B inh
COc1cccc(-c2nc(-c3nnn4c3COC(c3ccccc3Cl)C4)no2)c1OC (stereo not given)	14µM*
COCCNC(=O)c1cccc(-n2c(C)nc3cccnc32)c1	i
N#Cc1cc2n(n1)CCCN(C(=O)CC(c1ccccc1)c1ccco1)C2 (stereo not given)	i
CN1Cc2cccn2CC1CNC(=O)c1ccccc1 (stereo not given)	28µM*
N#Cc1cccc(-c2cn3c(n2)N(C(=O)CC2CCCC2)CCC3)c1	20µM*
C=CCc1ccccc1OCC(O)CN (stereo not given)	i
CC(=O)NC1(C)CCCN(Cc2cc(-c3cccc(N4CCOCC4)c3)cs2)C1 (stereo not given)	i
Cc1noc(C)c1-c1cc2c(cc(C)n2C)c(Nc2ccncn2)n1	i
O=C(c1ccco1)N1CCC[C@H]1c1nc(-c2ccccc2)no1	i
CN(c1ccccc1)c1ccc2c(n1)CN(CCOc1ccccc1)C(=O)CO2	32µM*
CCC(=O)N1N=C(c2ccccc2NS(=O)(=O)CC)CC1c1ccco1 (stereo not given)	i
O=C(OCC(=O)N1CCOCC1)C1=NN(c2ccccc2)C(=O)CC1	i
CSc1ccc(-c2cccc(C(=O)O)c2)cc1	56µM*
CC(C)NC(=O)CN1CCN(C(=O)c2cc3cc(Br)ccc3[nH]2)CC1	i
Cn1cc(-c2cc3c(ccn3C)c(C(=O)NCCc3cnc[nH]3)n2)cn1	i
N#Cc1ccc(CN2CCc3nc(C(=O)Nc4cccc(C(F)(F)F)c4)oc3CC2)cc1	22µM*
CCOC(=O)C(C)Oc1ccc2c(=O)c(-c3ccc(Cl)cc3)coc2c1 (stereo not given)	i
O=C(CNC(=O)c1ccccc1)NCc1nnc2ccc(-c3ccccc3)nn12	32µM*
Cc1ccc(S(=O)(=O)NC[C@H]2O[C@@H](CC(=O)N3CCN(c4ccc(F)cc4)CC3)[C@H](O)[C@@H]2O)cc1	i
CCC(C)NC(=O)CSc1nc(-c2cccs2)nc2ccccc12 (stereo not given)	i
Cc1ccc2nc(SCC(=O)Nc3sc4c(c3C#N)CCC4)[nH]c2c1	i
O=C(Nc1ccc(Cl)cc1)c1nn(Cc2ccccc2)c(=O)c2ccccc12	i
Cn1ccc2cc(-c3ccc4ncn(Cc5ccccn5)c(=O)c4n3)ccc21	i
O=C(CN1C(=O)CNC1=O)N[C@@H]1[C@@H](Cc2ccccc2)[C@H]2OCC[C@@H]12	i
Cc1nn2c(c1-c1ccccc1Oc1ccccc1)N(CC1CC1)CCC2	32µM*
SMILES	KDM5B inh
CC(C)(Oc1nn(Cc2cccc(Cl)c2)c2ccccc12)C(=O)NCCCn1ccnc1	i
Cn1cc(-c2cnc3[nH]cc(CC(=O)NCc4cccc(F)c4)c3c2)cn1	32µM*
CCCCC(=O)NC(Nc1ccccc1F)(C(F)(F)F)C(F)(F)F	i
O=C(N[C@@H]1CN(C(=O)Nc2ccccc2)CCC[C@H]1O)c1ccc(OCc2ccccc2)cc1	i
Cn1c(COc2ccc(C(C)(C)C)cc2)n[nH]c1=S	i
CCCn1nc(C(=O)Nc2nc(C)c(C(C)=O)s2)c2ccccc2c1=O	i
Cc1cn2nc(C(=O)NCc3ccncc3)cc2c(N2CCSCC2)n1	i
COc1ccc(NC(=O)c2cnc(SC)nc2C)cc1OC	i
CCc1ccc(NC(=O)c2cc(=O)c3cc(C)c(C)cc3o2)cc1	i
COc1cccc(-c2nc3ccccc3c(=O)o2)c1	i
Cc1ccccc1-c1onc(C)c1C(=O)NCCOC(C)C	i
O=C(c1nccc2ccccc12)N1CCc2c(nc(-c3ccccc3)[nH]c2=O)C1	i
CN1C(=O)Cc2cc(C(=O)NCc3cccnc3)ccc21	i
COc1ccc(-c2ccc(COc3ccc4c(cnn4CCC(=O)O)c3)cc2)c(Cl)c1	i
CCn1c(CCC(N)=O)nnc1SC(C)C(=O)c1c[nH]c2ccccc12 (stereo not given)	i
CCc1nnc(NC(=O)c2cccc3ncccc23)s1	i
COc1ccc(CNC(=O)C(C)Cl)cc1 (stereo not given)	i
CC(C)(C)OC(=O)N1CC(c2ccccc2)C1	i
COc1cc(C(CC(=O)c2ccccc2)C(C#N)C#N)cc(OC)c1OC (stereo not given)	i
COc1cccc(C2CCN(Cc3cn(-c4ccccc4)nn3)C2)c1OC (stereo not given)	i
COCCNC(=O)c1cc(C)nc2onc(C3CCNC3)c12 (stereo not given)	i
Cc1ccc(C(=O)Nc2ccc(Cl)c(C(F)(F)F)c2)c(C)c1	i
Cc1cccc(NC(=O)N2CCC(C(=O)c3ccc(F)cc3)CC2)c1	i
COc1ccc(OC)c(C2CC(=O)Nc3c(-c4ccccc4)nsc32)c1 (stereo not given)	i
CN1Cc2nc(-c3cccc(C(F)(F)F)c3)ccc2OCC1=O	i
SMILES	KDM5B inh
CN1CCNc2cc(-c3ccc(N4CCOCC4)cc3)ncc2C1	28µM*
Cc1ccc(F)cc1NC(=O)c1nc2ccccc2nc1N1CCOCC1	i
CC(=O)Nc1cccc(-c2csc(Nc3ccc(O)cc3C)n2)c1	i
CCN(CC)C(=O)N1CCC(C(=O)NCC2(c3ccc(F)cc3)CC2)CC1	i
CNC(=O)CCn1ncc2cc(OCc3ccccc3-c3cnn(C)c3)ccc21	i
COc1ccc(C(C)NC(=O)c2cc3n(n2)CC(c2ccc(Cl)cc2)OC3)cc1OC (stereo not given)	i
CCCCOCCCNC(=O)CCC(=O)NC1CCCCCCCCCCC1	i
CC(C)Cc1noc(CN2CCN(c3cccc(F)c3C#N)CC2)n1	i
O=C(O)C1C(c2ccccc2)C(C(=O)Oc2cccc3ccccc23)C1c1ccccc1 (stereo not given)	i
O=C(COCc1nc2ccccc2c(=O)[nH]1)Nc1nc(-c2ccc3c(c2)CCCC3)cs1	i
COCCNC(=O)c1ccc2c(c1)OCCN(c1ccccc1)C2	i
O=C(O)C1(c2ccc(Br)cc2)CCCCC1	i
CCn1c(SCc2noc(-c3ccccc3Cl)n2)nnc1N1CCOCC1	i
N#Cc1nc(Cc2ccccc2)oc1N1CCCCC1	i
Cc1onc(-c2c(F)cccc2Cl)c1C(=O)OCC(=O)C(C)(C)C	i
O=C(NCCc1ccc(Cl)cc1)c1cc(-c2cnccc2Cl)c2cccn2n1	i
CCOC(=O)/C=C/c1ccc(NC(=O)c2ccc(CN3CCOCC3)cc2)cc1	i
COc1ccc(NC(=O)Cn2ccn3nc4c(c3c2=O)CCCC4)cc1OC	i
Cc1noc(-c2ccc(OC(F)(F)F)cc2)c1C(=O)NCc1ccsc1	i
O=C1CCN(Cc2ccncc2)CCCC(C(=O)NCCCN2CCCc3ccccc32)CCN1 (stereo not given)	14µM*
Cc1c(CNCCc2c[nH]c3ccccc23)c(C(=O)O)c(C)n1Cc1ccc(Cl)cc1	i
Cc1nc2cc(-c3ccccc3)nn2c(C)c1CCC(=O)NCCc1ccccc1	i
COc1cc(-c2onc(C)c2C(=O)NCCSC)cc(OC)c1OC	32µM*
CCCC1c2nccn2CCCN1C(=O)c1n[nH]c(=O)c2ccccc12 (stereo not given)	i
COc1ccc(C(=O)Sc2ccc(C)cc2)cc1	i
Cc1[nH]c2ccccc2c1C(=O)N1CCN(S(=O)(=O)c2ccccc2F)CC1	i
O=C(NCCS(=O)(=O)N1CCN(c2ccccc2F)CC1)c1ccc(C(F)(F)F)cc1	i
